# In the supplement of paper PMC10849652:
# About 8,800 targets were measured; listed, in parts, are those with a hit and a random draw of the rest. About 0.5% of all pairs of compound and target were hits. Unmarked numbers belong to inactive results.
# How the values were obtained:
# Assay in all cases: log2 fold change, soluble protein after heating vs DMSO (PISA); higher = thermal stabilisation; K562 lysate, 10 uM; active = over 0.2 and 3.5 SD of the protein, either way, in both replicates (recomputed)
# [1] = compound: C=CC(=O)N1CCC[C@@H](n2nc(-c3ccc(Oc4ccccc4)cc3)c3c(N)ncnc32)C1 [ibrutinib]
# How it was run: (§1)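 K562 pellets were dounce-homogenised in PBS pH 7.4 containing 1 mM MgCl2, and the crude extract, at 1 mg/mL protein, was exposed to 10 μM compound for 30 min. Aliquots were heated for 3 min across 48°C-58°C, pooled, brought to 0.5% NP-40 at 4°C and spun at 21,000xg for 90 min, with the supernatant taken as soluble protein. TMTpro 16plex LC-MS/MS with equalised channel sums quantified that protein. Values are log-two fold changes in thermal stability relative to solvent controls, taken from duplicates.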
# [2] = compound: CC(=O)c1cnc2ccc(-c3cc(Cl)c(O)c(Cl)c3)nc2c1N[C@H]1CC[C@H](CN(C)C)CC1
# How it was run: as §1
# [3] = compound: CC(C)(C)Cn1c(N)nc2ccc(-c3[nH]c(C(C)(C)C)nc3-c3ccc(F)cc3)nc21 [ralimetinib]
# How it was run: as §1
# [4] = compound: CC(C)(O)CC(=O)NCCn1ccc2ncnc(Nc3ccc(Oc4cccc(C(F)(F)F)c4)c(Cl)c3)c21
# How it was run: as §1
# [5] = compound: CC(C)C1=C2N=C(C=C(N2N=C1)NCC3=CC=CC=C3)NCCCCCCN
# How it was run: as §1
# [6] = compound: CC1=C(C(CC(=O)N1)C2=CC=C(C=C2)C(F)(F)F)C(=O)NC3=C(C=C4C(=C3)C=NN4)F
# How it was run: as §1
# [7] = compound: CC1=C(C2=C(C=C1)C(=O)C3=CC=CC=C3N2CCCN)C
# How it was run: as §1
# [8] = compound: CC1=C(C=C(C=C1)NC(=O)C2=CC(=CC=C2)C(C)(C)C#N)NC3=CC4=C(C=C3)N=CN(C4=O)C
# How it was run: as §1
# [9] = compound: CC1=C(C=C(C=C1)NC(=O)C2=CC(=CC=C2)N(C)C)NC(=O)C3=CC=C(C=C3)O
# How it was run: as §1
# [10] = compound: CC1=CC=C(C=C1)SC2=C3C=C(SC3=CN=C2)C(=O)N
# How it was run: as §1
# [11] = compound: CCCS(=O)(=O)Nc1ccc(F)c(C(=O)c2c[nH]c3ncc(-c4ccc(Cl)cc4)cc23)c1F [vemurafenib]
# How it was run: as §1
# [12] = compound: CCCS(=O)(=O)Nc1ccc(F)c(C(=O)c2c[nH]c3ncc(Cl)cc23)c1F
# How it was run: as §1
# [13] = compound: CCN(CCCOc1ccc2c(Nc3cc(CC(=O)Nc4cccc(F)c4)[nH]n3)ncnc2c1)CCOP(=O)(O)O [barasertib]
# How it was run: as §1
# [14] = compound: CC[C@@H]1C(=O)N(C)c2cnc(Nc3ccc(C(=O)NC4CCN(C)CC4)cc3OC)nc2N1C1CCCC1
# How it was run: as §1
# [15] = compound: CC[C@@H]1C(=O)N(C)c2cnc(Nc3ccc(C(=O)N[C@H]4CC[C@H](N5CCN(CC6CC6)CC5)CC4)cc3OC)nc2N1C(C)C [volasertib]
# How it was run: as §1
# [16] = compound: CCn1c(C(=O)N(C2CC2)C2CC2)cc2c3c(ncn3C)c(Nc3cc(C)n(C)n3)nc21
# How it was run: as §1
# [17] = compound: CCn1cc(-c2ccnc3[nH]c(-c4cccc(CN(C)C)c4)cc23)c(-c2ccc(NC(=O)N(C)C)cc2)n1
# How it was run: as §1
# [18] = compound: CN1CCC(CNc2ccc3ncc(-c4cccc(OC(F)(F)F)c4)n3n2)CC1
# How it was run: as §1
# [19] = compound: CN1CCN(CCOc2cc(OC3CCOCC3)c3c(Nc4c(Cl)ccc5c4OCO5)ncnc3c2)CC1 [saracatinib]
# How it was run: as §1
# [20] = compound: CN1CCN(c2nc(C3=C(c4c[nH]c5ccccc45)C(=O)NC3=O)c3ccccc3n2)CC1 [sotrastaurin]
# How it was run: as §1
# Sequence of UniProt Q9UJA2 (Q9UJA2 whole entry, looked up): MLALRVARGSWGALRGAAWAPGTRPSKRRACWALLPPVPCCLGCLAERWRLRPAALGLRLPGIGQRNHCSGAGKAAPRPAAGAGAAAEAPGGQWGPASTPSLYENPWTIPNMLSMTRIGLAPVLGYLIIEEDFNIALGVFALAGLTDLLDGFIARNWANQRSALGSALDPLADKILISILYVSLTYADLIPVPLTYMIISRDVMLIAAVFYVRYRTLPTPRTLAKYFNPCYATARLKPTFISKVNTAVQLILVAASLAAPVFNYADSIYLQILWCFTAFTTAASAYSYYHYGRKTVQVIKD
# Sequence of UniProt Q16527 (Q16527 whole entry, looked up): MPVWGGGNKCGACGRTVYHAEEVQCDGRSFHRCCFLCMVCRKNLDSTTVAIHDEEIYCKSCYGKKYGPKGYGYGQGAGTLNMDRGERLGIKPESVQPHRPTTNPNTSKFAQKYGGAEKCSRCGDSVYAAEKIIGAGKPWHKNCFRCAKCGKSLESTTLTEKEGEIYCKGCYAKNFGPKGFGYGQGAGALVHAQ
# Sequence of UniProt Q6ZPD9 (Q6ZPD9 whole entry, looked up): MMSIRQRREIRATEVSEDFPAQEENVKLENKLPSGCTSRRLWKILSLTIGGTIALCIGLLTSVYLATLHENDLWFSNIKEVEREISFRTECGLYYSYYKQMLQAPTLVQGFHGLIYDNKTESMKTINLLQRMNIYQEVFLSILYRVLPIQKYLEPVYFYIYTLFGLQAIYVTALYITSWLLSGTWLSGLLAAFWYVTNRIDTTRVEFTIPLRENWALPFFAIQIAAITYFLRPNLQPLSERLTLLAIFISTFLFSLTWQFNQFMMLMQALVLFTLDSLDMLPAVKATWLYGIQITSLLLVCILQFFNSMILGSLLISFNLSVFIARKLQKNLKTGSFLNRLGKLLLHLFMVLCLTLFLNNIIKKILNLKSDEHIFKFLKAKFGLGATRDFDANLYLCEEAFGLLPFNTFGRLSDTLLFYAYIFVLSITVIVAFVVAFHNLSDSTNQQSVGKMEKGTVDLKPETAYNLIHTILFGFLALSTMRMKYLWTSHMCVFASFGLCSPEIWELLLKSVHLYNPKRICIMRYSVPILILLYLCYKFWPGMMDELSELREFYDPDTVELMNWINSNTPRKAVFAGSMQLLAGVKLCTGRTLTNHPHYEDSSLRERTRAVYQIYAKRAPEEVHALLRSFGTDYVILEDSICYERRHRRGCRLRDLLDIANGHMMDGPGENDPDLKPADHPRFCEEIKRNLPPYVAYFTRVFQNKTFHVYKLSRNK
# Sequence of UniProt P83436 (P83436 whole entry, looked up): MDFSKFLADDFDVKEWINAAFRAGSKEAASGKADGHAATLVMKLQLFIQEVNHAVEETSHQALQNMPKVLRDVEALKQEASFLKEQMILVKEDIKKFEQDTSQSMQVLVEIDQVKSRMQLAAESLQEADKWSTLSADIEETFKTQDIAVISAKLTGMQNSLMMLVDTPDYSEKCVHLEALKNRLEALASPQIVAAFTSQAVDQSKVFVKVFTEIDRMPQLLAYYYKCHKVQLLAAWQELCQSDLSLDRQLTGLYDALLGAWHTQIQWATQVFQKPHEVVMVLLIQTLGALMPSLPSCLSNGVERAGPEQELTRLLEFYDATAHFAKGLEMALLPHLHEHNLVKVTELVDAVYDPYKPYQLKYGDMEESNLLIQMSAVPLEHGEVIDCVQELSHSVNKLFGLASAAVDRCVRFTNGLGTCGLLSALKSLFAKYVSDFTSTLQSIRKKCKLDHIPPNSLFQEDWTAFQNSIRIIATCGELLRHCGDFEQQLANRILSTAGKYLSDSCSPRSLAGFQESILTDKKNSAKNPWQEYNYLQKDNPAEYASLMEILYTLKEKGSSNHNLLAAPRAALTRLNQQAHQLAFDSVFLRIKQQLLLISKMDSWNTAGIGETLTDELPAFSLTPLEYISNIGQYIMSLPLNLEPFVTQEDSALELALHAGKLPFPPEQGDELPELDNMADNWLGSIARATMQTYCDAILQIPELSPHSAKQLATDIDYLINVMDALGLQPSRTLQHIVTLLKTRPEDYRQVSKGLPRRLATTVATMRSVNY
# Sequence of UniProt Q13616 (Q13616 whole entry, looked up): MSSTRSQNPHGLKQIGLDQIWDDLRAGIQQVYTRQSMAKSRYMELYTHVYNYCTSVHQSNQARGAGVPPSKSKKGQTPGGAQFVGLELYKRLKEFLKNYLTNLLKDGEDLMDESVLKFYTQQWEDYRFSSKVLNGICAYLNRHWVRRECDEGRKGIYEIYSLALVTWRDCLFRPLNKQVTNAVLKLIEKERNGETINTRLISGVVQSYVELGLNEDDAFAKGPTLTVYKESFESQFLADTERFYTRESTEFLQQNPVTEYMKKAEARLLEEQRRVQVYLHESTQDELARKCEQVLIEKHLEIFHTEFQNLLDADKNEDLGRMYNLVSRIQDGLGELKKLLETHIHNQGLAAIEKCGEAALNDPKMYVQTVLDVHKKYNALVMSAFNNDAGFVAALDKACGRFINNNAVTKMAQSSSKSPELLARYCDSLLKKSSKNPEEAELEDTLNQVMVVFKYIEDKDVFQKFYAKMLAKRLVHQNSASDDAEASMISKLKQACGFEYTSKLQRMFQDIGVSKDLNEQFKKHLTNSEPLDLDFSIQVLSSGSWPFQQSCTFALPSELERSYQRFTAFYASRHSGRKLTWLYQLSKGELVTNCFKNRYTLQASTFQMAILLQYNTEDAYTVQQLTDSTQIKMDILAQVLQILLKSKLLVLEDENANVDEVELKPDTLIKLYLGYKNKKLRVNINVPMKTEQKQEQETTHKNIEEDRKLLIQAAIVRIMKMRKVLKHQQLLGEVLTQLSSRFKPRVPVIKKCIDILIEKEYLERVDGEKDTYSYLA
# Sequence of UniProt Q1MSJ5 (Q1MSJ5 whole entry, looked up): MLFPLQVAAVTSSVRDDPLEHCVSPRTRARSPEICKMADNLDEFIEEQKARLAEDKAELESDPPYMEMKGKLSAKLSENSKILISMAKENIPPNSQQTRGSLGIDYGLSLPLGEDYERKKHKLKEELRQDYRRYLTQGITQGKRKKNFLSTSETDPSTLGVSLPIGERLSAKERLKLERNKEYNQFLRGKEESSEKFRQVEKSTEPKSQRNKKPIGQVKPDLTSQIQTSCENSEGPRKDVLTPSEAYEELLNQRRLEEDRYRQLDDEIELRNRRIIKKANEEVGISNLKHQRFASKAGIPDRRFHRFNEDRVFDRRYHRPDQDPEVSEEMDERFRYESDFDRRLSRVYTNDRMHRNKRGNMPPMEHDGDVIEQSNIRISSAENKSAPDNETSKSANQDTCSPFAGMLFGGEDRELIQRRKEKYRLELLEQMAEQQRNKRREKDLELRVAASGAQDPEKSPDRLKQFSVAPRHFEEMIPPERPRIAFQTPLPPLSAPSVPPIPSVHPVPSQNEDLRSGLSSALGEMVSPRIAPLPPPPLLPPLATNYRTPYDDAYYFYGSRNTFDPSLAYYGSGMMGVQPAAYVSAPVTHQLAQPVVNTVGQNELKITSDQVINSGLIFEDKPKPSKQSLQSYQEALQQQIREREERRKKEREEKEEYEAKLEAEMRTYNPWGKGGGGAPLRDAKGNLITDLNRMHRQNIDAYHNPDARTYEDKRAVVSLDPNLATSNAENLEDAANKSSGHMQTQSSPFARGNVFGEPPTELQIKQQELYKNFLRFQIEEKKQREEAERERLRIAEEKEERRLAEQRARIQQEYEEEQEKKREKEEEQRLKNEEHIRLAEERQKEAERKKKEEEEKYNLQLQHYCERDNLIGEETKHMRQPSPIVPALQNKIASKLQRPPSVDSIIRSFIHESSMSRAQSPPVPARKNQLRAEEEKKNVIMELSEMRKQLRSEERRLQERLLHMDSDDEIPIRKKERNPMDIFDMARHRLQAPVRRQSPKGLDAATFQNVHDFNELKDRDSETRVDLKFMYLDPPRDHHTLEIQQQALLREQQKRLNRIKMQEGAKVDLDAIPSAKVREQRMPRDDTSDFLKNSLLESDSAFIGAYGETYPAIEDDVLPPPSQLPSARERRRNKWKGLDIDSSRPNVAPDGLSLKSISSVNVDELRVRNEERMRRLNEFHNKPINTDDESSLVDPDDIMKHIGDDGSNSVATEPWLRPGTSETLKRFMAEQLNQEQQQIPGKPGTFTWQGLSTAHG
# Sequence of UniProt O95715 (O95715 whole entry, looked up): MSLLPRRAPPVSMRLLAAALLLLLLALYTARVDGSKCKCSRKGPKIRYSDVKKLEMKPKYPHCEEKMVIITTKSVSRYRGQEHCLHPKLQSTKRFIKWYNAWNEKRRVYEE
# Sequence of UniProt Q9P003 (Q9P003 whole entry, looked up): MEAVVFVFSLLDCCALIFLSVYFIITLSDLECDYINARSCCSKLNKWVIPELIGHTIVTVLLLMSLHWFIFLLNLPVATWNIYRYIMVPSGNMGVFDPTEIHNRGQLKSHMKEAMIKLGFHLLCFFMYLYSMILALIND
# Sequence of UniProt Q9NYP3 (Q9NYP3 whole entry, looked up): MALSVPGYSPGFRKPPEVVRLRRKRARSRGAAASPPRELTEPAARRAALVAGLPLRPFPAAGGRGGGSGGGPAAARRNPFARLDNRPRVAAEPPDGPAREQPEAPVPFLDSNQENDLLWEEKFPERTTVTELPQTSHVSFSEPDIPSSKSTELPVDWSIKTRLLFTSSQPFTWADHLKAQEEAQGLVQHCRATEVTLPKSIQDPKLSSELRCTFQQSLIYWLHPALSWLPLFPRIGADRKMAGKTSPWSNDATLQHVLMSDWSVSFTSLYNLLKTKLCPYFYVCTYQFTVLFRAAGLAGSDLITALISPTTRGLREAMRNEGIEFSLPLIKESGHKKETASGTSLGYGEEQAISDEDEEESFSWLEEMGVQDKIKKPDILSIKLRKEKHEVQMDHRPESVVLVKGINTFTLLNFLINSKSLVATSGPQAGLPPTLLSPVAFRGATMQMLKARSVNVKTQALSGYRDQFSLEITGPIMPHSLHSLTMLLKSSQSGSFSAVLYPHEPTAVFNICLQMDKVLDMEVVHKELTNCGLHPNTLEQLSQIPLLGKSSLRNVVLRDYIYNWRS
Target,log2 fold change [1],log2 fold change [2],log2 fold change [3],log2 fold change [4],log2 fold change [5],log2 fold change [6],log2 fold change [7],log2 fold change [8],log2 fold change [9],log2 fold change [10],log2 fold change [11],log2 fold change [12],log2 fold change [13],log2 fold change [14],log2 fold change [15],log2 fold change [16],log2 fold change [17],log2 fold change [18],log2 fold change [19],log2 fold change [20]
COG3 (UniProt Q96JB2),0.026,-0.008,0.052,-0.042,-0.04,0.006,-0.019,0.02,0.044,0.02,0.004,0.012,0.041,-0.056,-0.071,0.042,-0.038,0.012,0.046,0.008
DIAPH3 (UniProt Q9NSV4),0.012,0.093,0.086,-0.032,-0.066,0.043,0.005,-0.011,0.038,-0.035,0.041,0.028,0.057,-0.023,-0.099,0.058,-0.098,-0.092,0.053,0.064
CUL1 (UniProt Q13616),0.02,0.005,-0.004,-0.016,-0.018,-0.014,0.016,0.02,-0.001,-0.01,-0.008,0.001,-0.011,0.034,0.029,0.004,-0.013,0.029,-0.023,-0.029
CSPP1 (UniProt Q1MSJ5),0.052,0,0,0.026,-0.023,0,-0.015,-0.074,-0.006,0.084,0.03,-0.505 (active),0.026,0.057,0.125,0.05,0.029,-0.006,-0.049,-0.046
COG4 (UniProt Q9H9E3),0.014,0.005,-0.007,-0.042,-0.029,0,-0.001,-0.049,-0.033,0,0.018,0.047,0.085,-0.048,-0.088,0.024,0.005,-0.125,0.055,0.05
DPY19L3 (UniProt Q6ZPD9),-0.111,0.012,–,–,-0.224,–,–,0.047,–,-0.017,0.258,0.05,0.071,0.043,-0.007,–,–,–,–,0.051
CXCL14 (UniProt O95715),-0.012,–,–,–,–,–,–,–,–,–,0.252,–,0.079,0.189,–,–,–,–,–,–
CRLS1 (UniProt Q9UJA2),-0.023,-0.008,0.079,-0.027,-0.102,-0.049,–,0.066,0.058,0.048,–,0.063,0.014,–,0.005,0.017,0.022,-0.301,–,-0.008
COL6A3 (UniProt P12111),-0.087,–,0.174,-0.132,0.047,-0.066,-0.099,-0.021,-0.54 (active),–,–,–,0.347,–,–,0.086,0.254,-0.19,-0.039,0.031
COG7 (UniProt P83436),-0.04,-0.012,0.03,0.006,-0.049,-0.034,-0.001,-0.029,0.058,-0.007,0.003,0.018,0.017,-0.054,-0.076,-0.003,-0.209,-0.019,0.05,0.039
CSRP2 (UniProt Q16527),0.054,–,–,–,–,–,–,0.271,–,–,–,–,0.078,0.052,–,–,0.09,0.126,–,-0.351 (active)
DHRS13 (UniProt Q6UX07),-0.106,-0.003,0.094,-0.111,-0.073,0.082,-0.292,0.03,-0.009,0.111,–,0.291,0.236,–,-0.274,0.077,–,–,-0.031,0.095
DONSON (UniProt Q9NYP3),0.059,0.002,-0.033,0.074,-0.022,-0.071,-0.037,0.062,-0.096,-0.013,–,0.017,-0.03,–,0.026,-0.036,-0.026,-0.206,0.013,0.016
DIAPH1 (UniProt H9KV28),-0.063,0.024,-0.022,-0.106,-0.083,0.032,–,0.004,0.009,-0.03,0.098,-0.01,0.091,-0.049,-0.046,-0.046,-0.07,0.153,–,-0.001
CLASP1 (UniProt Q7Z460),–,0.013,0.02,0.024,0.01,0.018,0.004,0.02,0.036,0.001,0.025,0.013,0.048,-0.03,-0.018,0.039,-0.043,0.042,0.028,-0.022
CNDP2 (UniProt Q96KP4),0.013,-0.027,0.024,-0.049,-0.011,-0.005,-0.02,0.023,0,-0.035,0.01,0.023,-0.01,0.11,0.041,-0.032,-0.343 (active),0.278 (active),0.01,0.013
CIC (UniProt I3L1Q4),0.005,–,–,–,–,–,–,–,–,–,–,–,-0.169,–,–,–,–,–,–,–
DDR1 isoform 5 (UniProt Q08345),0,–,0.205,0.021,–,-0.117,-0.099,0.38,0.117,–,–,–,0.169,0.064,–,0.013,0.043,-0.479 (active),-0.142,-0.019
CNIH4 (UniProt Q9P003),0.13,-0.014,0.006,-0.152,0.278,0.066,-0.115,-0.008,0.211,-0.024,0.217,0.064,0.585,0.051,-0.077,-0.19,–,–,0.021,0.066
DENND1B (UniProt Q6P3S1),0.405,-0.034,-0.039,-0.114,-0.087,0.151,0.174,0.031,-0.003,0.011,0.128,-0.036,0.01,–,-0.05,-0.134,0.022,-0.024,-0.018,0.04
